This is an account of results in PubChem BioAssay (NCATS).

Structures are written as SMILES. Inconclusive results are not listed. A call without a number means that no potency is given here. A structure can be active in one record and inactive in another. Active and inactive are the calls of the source. Calls come from the whole dose curve; as a rule, active = well fitted inhibition curve with a large enough effect; inconclusive = small, poorly fitted or top-dose-only effect; inactive = no such curve, though single readings can be large or run the other way.
Potency is the fitted concentration of half-maximal effect.

The assay is described as follows: BET inhibitor-based combinations targeting novel dependencies in MECOM-rearranged (r) AML: UCSD-AML1 cell line (AID 2202235). Note: nearly all actives have a fitted effect of over 40% in size. Conditions: UCSD-AML1 AML cells viability, CellTiter-Glo, 48 h; series mostly up to 46 µM. The source says:
Ecotropic viral insertion site 1 (EVI1) is located on chromosome 3q26.2 as part of the MECOM (MDS and EVI1 complex) locus. Under normal hematopoiesis, EVI1 is a regulator of hematopoietic stem cell maintenance and self-renewal and EVI1 levels decrease as the cells differentiate. In approximately 5-10% of de novo acute myeloid leukemia (AML) EVI1 is aberrantly expressed, including Chromosomal inv(3)(q21;q26.2) or t(3;3)(q21;q26.2) alterations (MECOM-r) that account for about 50% of AML with EVI1 overexpression 31. AMLs with high levels of EVI1 have a poor prognosis and an overall survival time averaging between 10-14 months. EVI1 overexpression confers resistance in leukemia cells, highlighting the need to develop new targeted therapies for EVI1 overexpressing AMLs. Here, we performed an unbiased chemical drug screening by evaluating the single agent activity of a collection of 2,480 oncology-focused, approved and investigational drugs (NCATS Mechanism Interrogation Plates, MIPE v5.0) against a panel of seven AML cell lines. These included four MECOM-r cell-lines (AML-191, AML-194, UCSD-AML1 and HNT-34) and three non-MECOM-r AMLs (MV4-11, OCI-AML3 and SET-2). Exploiting the mechanistic redundancy built in the library, we identified target-level sensitivities in MECOM-r AML cells and relative activity as compared to other AML subtypes.
A collection of 2480 mechanistically annotated dugs (MIPE v5.0) was used to screen four 3q26.2 rearranged AML cell lines and three non-3q26.2 rearranged AML cell lines. This library purposely exploits redundancy by including multiple inhibitors of key onco-targets, while simultaneously encompassing mechanistic diversity, targeting more than 800 distinct mechanisms of action. Briefly, cells were seeded in 5 uL of growth media using a Multidrop Combi dispenser into 1536 well white polystyrene tissue culture treated plates (Corning) at a density of 500cells/well. For each cell-line, for each of the 2480 drugs in MIPE v5.0 library, an 11-point dose curve was generated via a 1536 pin-tool. Plates were incubated for 48 hr at standard incubator conditions, covered by a stainless steel gasketed lid to prevent evaporation. Cell viability was determined by luminescence based, Cell Titer Glo assay (Promega). In detail, 3 uL of Cell Titer Glo were added to each well and plates were incubated at room temperature for 15 min with a stainless-steel lid in place. Luminescence readings were taken using a Viewlux (PerkinElmer) with a 2 s exposure time per plate. Compound dose-response curves were normalized to DMSO and empty well controls on each plate. Quantitative drug activity data from dose-response curves was determined utilizing area Under the Curve (AUC) and Z-transformed AUC (Z-AUC, a mean-centering transformation applied to each individual cell-line screened).
A general note: Cellular ATP, detected with luciferase, serves as a proxy for viable cell number.
Consider `O=C1CC[C@H](N2Cc3c(OCc4ccc(CN5CCOCC5)cc4)cccc3C2=O)C(=O)N1`, for which the Potency entry is “inactive”.

With `CCn1c(=O)c(-c2ccc(-c3cncc(C)n3)cc2Cl)cc2cnc(NCCC3CCN(C)CC3)nc21`, the viability (% of control) is 99.8% [at 5.12 µM] (inactive).

Take `Cc1c(NC(=O)OCC2COCCN2)cn2ncnc(Nc3ccc4c(cnn4Cc4cccc(F)c4)c3)c12` (stereo not given): the Potency entry was “inactive”.

`Cc1[nH]c2ccccc2c1CCNCc1ccc(/C=C/C(=O)NO)cc1`: the Potency was 0.0934 µM (active).

In the case of `CC1(N)CCN(c2cnc(-c3cccc(Cl)c3Cl)c(N)n2)CC1`, the Potency entry is “inactive”.

Regarding `[2H]c1nc(C)nc([2H])c1-c1cc(NC[C@@H](C)c2cccc3c(C(=O)NC)ccnc23)ncn1`, the Potency result was “inactive”.

`CN1C(=O)[C@@H](NC(=O)c2cc(Cc3ccccc3)on2)COc2ccccc21`: the Potency entry was “inactive”.

On to `C[C@H](O)[C@@H]1C(=O)N2C(C(=O)O)=C(S[C@@H]3CN[C@H](CNS(N)(=O)=O)C3)[C@@H](C)[C@@H]12`, for which the Potency entry is “inactive”.

As for `Cc1cc(CN2CCN(c3c(Br)cnc4nc(-c5ccc(N6CCN(C)CC6)cc5)[nH]c34)CC2)no1`, the Potency was 2.63 µM (active).

With `COc1ccc(C(=O)N2CCN(c3ccc4c(c3)CCC(=O)N4)CC2)cc1OC`, the Potency result is “inactive”.

Regarding `CC(=O)NCC(=O)N1[C@@H]2CC[C@H]1c1ccc(Nc3ncc(C(F)(F)F)c(NC4CCC4)n3)cc12`, the Potency was 0.934 µM (active).

Consider `Cc1cnc(-c2ccccc2C(C)C)nc1NCc1ccc(-n2ccnn2)cc1`, for which the Potency result is “inactive”.

As to `NC1CCCN(c2c(/C=C3\SC(=O)NC3=O)cccc2-c2ccccc2)C1` (stereo not given), the Potency was 0.59 µM (active).

As for `C=CC(=O)N1CC/C(=C\c2ccc(F)c([N+](=O)[O-])c2)C(=O)/C(=C/c2ccc(F)c([N+](=O)[O-])c2)C1`, the Potency was 0.166 µM (active).

Take `CCC(C)CNCC(=O)N1CCc2sccc2C1c1cccc(C)n1` (stereo not given): the Potency result was “inactive”.

On to `NC[C@H]1O[C@H](O[C@H]2[C@H](O)[C@@H](O[C@H]3O[C@H](CO)[C@@H](O)[C@H](N)[C@H]3O)[C@H](N)C[C@@H]2N)[C@H](N)C[C@@H]1O`, for which the Potency result is “inactive”.

As for `CC1(C)OC2=C(C(=O)c3ccccc3C2=O)[C@H](NCc2ccccc2)[C@@H]1O`, the Potency is 9.34 µM (active).

For the compound `Cc1c(Cl)cccc1S(=O)(=O)Nc1nc(CCN2CCOCC2=O)cs1`, the Potency entry is “inactive”.

In the case of `O=C(NC1CC1)c1cccc(-c2ccc3c(NC(=O)C4CC4)n[nH]c3c2)c1`, the Potency was 4.68 µM (active).

For `CN(C)N=Nc1nc[nH]c1C(N)=O`, the Potency entry was “inactive”.

Take `O=C(O)/C=C/c1ccc(Cn2ccnc2)cc1`: the Potency result was “inactive”.

For `CNC(=O)[C@@H](NC(=O)[C@H](CC(C)C)[C@H](O)C(=O)NO)C(C)(C)C`, the Potency result is “inactive”.

`CNc1nc(-c2ccc3c(N)n[nH]c3c2)cc(N2C[C@@H](C(=O)NC3CCCCC3)CC[C@H]2C)n1`: the Potency is 0.742 µM (active).

Consider `CCc1cc2c(c(OCC(F)(F)F)c(C(=O)NC3CCN(C(=O)CO)CC3)n2C)c(=O)n1CC(=O)c1ccccc1`, for which the Potency entry was “inactive”.

As to `CC(=O)Nc1cc(Oc2ccc3c(nc(Nc4ccc(F)cc4F)n3C)c2C)ccn1`, the Potency was 0.235 µM (active).

Turning to `CN1CCN(C2CCC(n3cc(-c4ccc(Oc5ccccc5)cc4)c4c(N)ncnc43)CC2)CC1` (stereo not given), the Potency was 7.42 µM (active).

Take `CC[C@H]1OC(=O)[C@H](C)[C@@H](O[C@H]2C[C@@](C)(OC)[C@@H](O)[C@H](C)O2)[C@H](C)[C@@H](O[C@@H]2O[C@H](C)C[C@H](N(C)C)[C@H]2O)[C@](C)(O)C[C@@H](C)CN(C)[C@H](C)[C@@H](O)[C@]1(C)O`: the Potency result is “inactive”.

With `C=C1/C(=C/C=C2\CCCC3(C)[C@@H]([C@H](C)/C=C/C=C/C(O)(CC)CC)CC[C@@H]23)C[C@@H](O)C[C@@H]1O` (stereo not given in full), the Potency result is “inactive”.

For `CC(C)(C)S(=O)(=O)c1ccc2nccc(Nc3n[nH]c4ccc(F)cc34)c2c1`, the Potency is 0.0012 µM (active).

Regarding `OCCOc1ccc(/C(=C(/CCCl)c2ccccc2)c2ccccc2)cc1`, the Potency entry is “inactive”.

`Cc1c(CN2CCC(Nc3ncnc4sc(CC(F)(F)F)cc34)CC2)ccc2c1cc(C#N)n2Cc1cn[nH]c1`: the Potency was 16.6 µM (active).

With `CONC(=O)Nc1ccc(-c2sc3c(c2CN(C)Cc2ccccc2)c(=O)n(-c2ccccc2)c(=O)n3Cc2c(F)cccc2F)cc1`, the Potency result is “inactive”.

With `CC(/C=C/C(=O)NO)=C\[C@@H](C)C(=O)c1ccc(N(C)C)cc1`, the Potency was 1.05 µM (active).

Regarding `O=C(NCc1ccc(S(=O)(=O)c2cccc(C(F)(F)F)c2)cc1)c1cnc2[nH]ncc2c1`, the Potency was 0.0209 µM (active).

Take `Nc1ncc(C(=O)NC2CN(C(=O)C3CC3)C2)c2ccc(-c3cccc(F)c3)nc12`: the Potency is 23.5 µM (active).

As for `Cc1cc(-c2nc3cc(F)ccc3s2)ccc1NC(=O)[C@@H](N)CCCCN`, the Potency was 14.8 µM (active).

As for `COc1cc2c(cc1OC(C)C)[C@H](c1ccc(Cl)cc1)N(c1ccc(N(C)CC3CCC(N4CCN(C)C(=O)C4)CC3)cc1)C(=O)C2` (stereo not given in full), the Potency is 4.68 µM (active).

Regarding `CCc1c(-c2ccccc2C)nc2c(C#N)c[nH]n2c1=O`, the Potency was 1.2 nM (active) and inactive.

With `O=C(Nc1cnn2ccc(N3CCC[C@@H]3c3cc(F)ccc3F)nc12)N1CC[C@H](O)C1`, the Potency result was “inactive”.

As to `C[C@H]1CNCCCN1S(=O)(=O)c1cccc2cncc(F)c12`, the Potency entry was “inactive”.
